{"source": "paper PMC5540273", "about": "(PLoS ONE, 2017);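 also: kd values determined as follow-up on hits from a single-replicate KINOMEscan panel screen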", "data": [{"test_system": "KIT", "units": {"Kd": "nM"}, "values": [{"smiles": "COC(=O)c1c(-c2ccccc2)c2cc(OC)ccc2c(=O)n1Cc1ccccc1", "Kd": 170}, {"smiles": "Cn1ccc2ncnc(Oc3ccc(NC(=O)Nc4ccccc4)cc3)c21", "Kd": 0.6}, {"smiles": "CC(=O)Nc1nc2cnc(Nc3cc(NC(=O)c4cccc(CCC#N)c4)ccc3C)nc2s1", "Kd": "> 10000"}, {"smiles": "Cc1ccc(NC(=O)Nc2cccc(Cl)c2)cc1-c1ccc(C(=O)Nc2ccncc2)cc1", "note": "[GSK1398468]", "Kd": 180}, {"smiles": "CC(C)(C)c1ccc(C(=O)Nc2cn3cc(-c4cccnc4)ccc3n2)cc1", "Kd": 320}, {"smiles": "Cc1ccc(C(=O)Nc2ccc(Nc3ccnc4cc(-c5ccccn5)ccc34)cc2O)cc1.Cl", "note": "[GW440146]", "Kd": 2200}, {"smiles": "Cc1cccc(-c2nc(-c3ccc(S(C)(=O)=O)cc3)sc2-c2ccnc(NCCc3ccccc3)c2)c1", "Kd": 120}, {"smiles": "COC(=O)c1c(-c2ccccc2)c2cc(C(=O)O)ccc2c(=O)n1Cc1ccccc1", "Kd": 100}, {"smiles": "O=C(Nc1ccccc1)Nc1cccc(Oc2ccc3nccn3n2)c1", "Kd": 0.94}, {"smiles": "Cc1ccc(NC(=O)Nc2cccc(C(F)(F)F)c2)cc1", "note": "[GSK955403]", "Kd": 240}, {"smiles": "Cc1ccc(NC(=O)Nc2cc(C(C)(C)C)nn2-c2ccccc2)cc1", "note": "[GSK1014915]", "Kd": 260}]}, {"test_system": "LCK", "units": {"Kd": "nM"}, "values": [{"smiles": "Cc1ccccc1-n1cnc2c(N)ncnc21", "note": "[SKF-97510]", "Kd": "> 10000"}, {"smiles": "COc1cc2nccc(Nc3ccc(NC(=O)c4ccc(C)cc4)c(O)c3)c2cc1OC.Cl", "note": "[GW440132]", "Kd": 560}, {"smiles": "Cc1ccc(C(=O)Nc2ccc(Nc3ccnc4cc(-c5ccccn5)ccc34)cc2O)cc1.Cl", "note": "[GW440146]", "Kd": 260}]}, {"test_system": "T1, LOK", "T1 construct": "gene STK10", "units": {"Kd": "nM"}, "values": [{"smiles": "Cn1ccc2ncnc(Oc3ccc(NC(=O)Nc4ccccc4)cc3)c21", "Kd": 280}, {"smiles": "COc1cc2ncn(-c3cc(OCC4CCCO4)c(C(N)=O)s3)c2cc1OC", "note": "(stereo not drawn) [GSK204607]", "Kd": 100}, {"smiles": "Cn1ccc2ncnc(Oc3ccc(Nc4nc5ccccc5[nH]4)cc3)c21", "Kd": 200}, {"smiles": "Cc1nnc(-c2ccc3occ(-c4ccc(S(C)=O)cc4)c3c2)[nH]1", "note": "(stereo not drawn)", "Kd": "> 10000"}]}, {"test_system": "LTK", "units": {"Kd": "nM"}, "values": [{"smiles": "O=C1NC(=O)C(N2CCc3ccccc32)=C1c1ccccc1Cl", "note": "[SB-373598]", "Kd": "> 10000"}, {"smiles": "O=C(O)COc1ncnc2cc(-c3ccc4[nH]ncc4c3)sc12", "Kd": "> 10000"}, {"smiles": "Nc1ncnc2[nH]c(-c3ccccc3)nc12", "note": "[AH5015]", "Kd": "> 10000"}]}]}
